Results reported in the supplement of paper PMC4237247.

tested on: HeLa; assay: percent cells in S phase; higher = more S arrest; conditions: 10 µM; 20 h; hit class: G1-phase inhibitor
Procedure: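 HTS of 79,827 drug-like compounds at 10 uM. HeLa cells in 384-well plates were treated for 20 h, fixed, stained with Vybrant DyeCycle Green and scanned on an Acumen eX3 cytometer to give per-well cell cycle profiles (% cells in each phase). The plate Z' was 0.51. Only hits are listed: G1 hits >4 SD and S hits >5 SD from the mean.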

SMILES	percent cells in S phase [%]
CC(C)(C)c1cc(C=C(C#N)C#N)cc(C(C)(C)C)c1O	8.81
C/C=C(/C)C(=O)O[C@H]1C(C)=C2[C@H]([C@@H]1OC(=O)CCCCCCC)[C@@](C)(OC(C)=O)C[C@H](OC(=O)CCC)[C@@]1(O)[C@H]2OC(=O)[C@@]1(C)O	7.22
C[C@@]12C(=O)OC(=O)[C@]1(C)[C@H]1CC[C@@H]2O1	8.95
CNc1ccc2oc(C[C@H]3O[C@@]4(CC[C@H]3C)O[C@H]([C@H](C)C(=O)c3ccc[nH]3)[C@H](C)C[C@H]4C)nc2c1C(=O)O	6.33
O=[N+]([O-])c1ccc(NCCO)c2ncccc12	4.86
C[C@@H]1C[C@@H]([C@H](O)CC2CC(=O)NC(=O)C2)C(=O)[C@@H](C)C1 [Cycloheximide]	6.83
C/C(=C\c1ccc(Cl)cc1)[N+](=O)[O-]	4.01
CNC1CC2OC(C)(C1OC)n1c3ccccc3c3c4c(c5c6ccccc6n2c5c31)C(=O)NC4 (centres undefined)	5.4
C[C@@H]1O[C@@H](O[C@H]2C[C@@H](O)[C@]3(CO)[C@H]4[C@H](O)C[C@]5(C)[C@@H](C6=CC(=O)OC6)CC[C@]5(O)[C@@H]4CC[C@]3(O)C2)[C@H](O)[C@H](O)[C@H]1O	15
